From the supplement of paper PMC10849652
Targets with a hit are over-represented here; the source holds about 8,800 in all. About 0.5% of all pairs of compound and target were hits.

Columns and labels:
Assay in all cases: log2 fold change, soluble protein after heating vs DMSO (PISA); higher = thermal stabilisation; K562 lysate, 10 uM; active = over 0.2 and 3.5 SD of the protein, either way, in both replicates (recomputed)
erlotinib = compound: C#Cc1cccc(Nc2ncnc3cc(OCCOC)c(OCCOC)cc23)c1 [erlotinib]
How it was run: (§1)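 Dounce homogenisation of K562 pellets in PBS pH 7.4 with 1 mM MgCl2 produced a crude extract, used at 1 mg/mL protein. Exposure to 10 μM compound lasted 30 min, and aliquots were then heated for 3 min across 48°C-58°C, pooled and brought to 0.5% NP-40 at 4°C. The supernatant after 21,000xg for 90 min was quantified by TMTpro 16plex LC-MS/MS with channel sums equalised. Duplicate values are given as log-two fold change in thermal stability relative to solvent controls.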

[1] = compound: C/C(=N\NC(=O)C1=CC(=CC=C1)S(=O)(=O)N2CCOCC2)/C3=C(C=CC(=C3)Cl)O
How it was run: as §1

[2] = compound: C1=CC(=CC=C1C2=NC3=C(N2)C=C(C=C3)C(=O)N)OC4=CC=C(C=C4)Cl
How it was run: as §1

[3] = compound: C1=CC2=C(C=CC(=C2)/C=C\3/C(=O)NC(=NCC4=CC=CS4)S3)N=C1
How it was run: as §1

[4] = compound: C1=CC2=NC=CN=C2C=C1/C=C/3\C(=O)NC(=O)S3
How it was run: as §1

[5] = compound: C1=CC=C(C=C1)C2=NC(=C(N2)C3=CC=NC=C3)C4=CC(=C(C=C4)Cl)O
How it was run: as §1

[6] = compound: C1=CC=C2C(=C1)C3=NNC4=CC=CC(=C43)C2=O
How it was run: as §1

[7] = compound: C1CCN(C1)C(=O)NC2=CC=CC(=C2)NC3=NC=C(C(=N3)NCCC4=CN=CN4)Br
How it was run: as §1

[8] = compound: C1CN(CCC1(CC2=CC=C(C=C2)Cl)N)C3=NC=NC4=C3C=CN4
How it was run: as §1

IRAK-1-4 Inhibitor I = compound: C1COCCN1CCN2C3=CC=CC=C3N=C2NC(=O)C4=CC(=CC=C4)[N+](=O)[O-] [IRAK-1-4 Inhibitor I]
How it was run: as §1

Measured: log2 fold change

NUDT5 (UniProt Q9UKK9)
inactive: erlotinib -0.013 | [1] -0.051 | [2] 0.046 | [3] 0.027 | [4] -0.001 | [5] -0.002 | [6] -0.023 | [7] -0.026 | [8] 0.014 | IRAK-1-4 Inhibitor I 0.005

NUMBL (UniProt Q9Y6R0)
inactive: erlotinib 0.031 | [1] 0.028 | [2] 0.175 | [3] -0.244 | [4] -0.025 | [5] -0.007 | [6] -0.038 | [7] -0.095 | [8] -0.045 | IRAK-1-4 Inhibitor I -0.084

NCAPH2 (UniProt Q6IBW4)
inactive: erlotinib -0.031 | [1] -0.085 | [2] 0.011 | [3] -0.012 | [4] 0.026 | [5] 0 | [6] -0.005 | [7] -0.038 | [8] 0.042 | IRAK-1-4 Inhibitor I 0.009

MRPL51 (UniProt Q4U2R6)
inactive: erlotinib -0.067 | [1] -0.05 | [2] -0.027 | [3] 0.08 | [4] -0.036 | [5] -0.039 | [6] 0.036 | [7] -0.006 | [8] -0.09 | IRAK-1-4 Inhibitor I 0.001

ORC5 (UniProt O43913)
UniProt O43913, sequence (O43913 whole entry, looked up): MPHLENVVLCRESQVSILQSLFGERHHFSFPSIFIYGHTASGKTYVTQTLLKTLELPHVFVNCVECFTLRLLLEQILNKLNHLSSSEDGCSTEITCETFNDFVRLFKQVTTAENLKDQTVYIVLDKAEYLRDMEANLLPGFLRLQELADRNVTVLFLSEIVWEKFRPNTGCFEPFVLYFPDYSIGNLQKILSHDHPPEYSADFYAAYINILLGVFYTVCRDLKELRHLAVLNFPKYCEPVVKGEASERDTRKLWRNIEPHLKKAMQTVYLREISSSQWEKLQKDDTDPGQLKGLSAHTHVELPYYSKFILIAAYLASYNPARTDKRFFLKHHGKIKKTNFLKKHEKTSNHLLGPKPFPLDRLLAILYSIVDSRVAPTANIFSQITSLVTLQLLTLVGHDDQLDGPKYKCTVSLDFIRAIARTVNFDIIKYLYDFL
inactive: erlotinib 0.014 | [1] 0.021 | [2] -0.017 | [3] 0.003 | [4] 0.045 | [5] 0.029 | [6] -0.016 | [7] -0.085 | [8] -0.061 | IRAK-1-4 Inhibitor I -0.068

PAK4 (UniProt O96013)
inactive: erlotinib 0 | [1] -0.076 | [2] 0.072 | [3] 0.052 | [4] -0.006 | [5] -0.005 | [6] 0.335 | [7] 0.469 | [8] 0.124 | IRAK-1-4 Inhibitor I -0.044

PAFAH1B3 (UniProt Q15102)
inactive: erlotinib 0.037 | [1] 0.032 | [2] -0.017 | [3] -0.017 | [4] 0.022 | [5] -0.009 | [6] 0.005 | [7] 0.025 | [8] 0.027 | IRAK-1-4 Inhibitor I 0.005

MTA2 (UniProt O94776)
inactive: erlotinib -0.025 | [1] -0.017 | [2] 0.019 | [3] 0.013 | [4] -0.012 | [5] -0.015 | [6] -0.023 | [7] -0.007 | [8] 0.021 | IRAK-1-4 Inhibitor I -0.005

NIPBL (UniProt Q6KC79)
UniProt Q6KC79, sequence (Q6KC79 whole entry, looked up): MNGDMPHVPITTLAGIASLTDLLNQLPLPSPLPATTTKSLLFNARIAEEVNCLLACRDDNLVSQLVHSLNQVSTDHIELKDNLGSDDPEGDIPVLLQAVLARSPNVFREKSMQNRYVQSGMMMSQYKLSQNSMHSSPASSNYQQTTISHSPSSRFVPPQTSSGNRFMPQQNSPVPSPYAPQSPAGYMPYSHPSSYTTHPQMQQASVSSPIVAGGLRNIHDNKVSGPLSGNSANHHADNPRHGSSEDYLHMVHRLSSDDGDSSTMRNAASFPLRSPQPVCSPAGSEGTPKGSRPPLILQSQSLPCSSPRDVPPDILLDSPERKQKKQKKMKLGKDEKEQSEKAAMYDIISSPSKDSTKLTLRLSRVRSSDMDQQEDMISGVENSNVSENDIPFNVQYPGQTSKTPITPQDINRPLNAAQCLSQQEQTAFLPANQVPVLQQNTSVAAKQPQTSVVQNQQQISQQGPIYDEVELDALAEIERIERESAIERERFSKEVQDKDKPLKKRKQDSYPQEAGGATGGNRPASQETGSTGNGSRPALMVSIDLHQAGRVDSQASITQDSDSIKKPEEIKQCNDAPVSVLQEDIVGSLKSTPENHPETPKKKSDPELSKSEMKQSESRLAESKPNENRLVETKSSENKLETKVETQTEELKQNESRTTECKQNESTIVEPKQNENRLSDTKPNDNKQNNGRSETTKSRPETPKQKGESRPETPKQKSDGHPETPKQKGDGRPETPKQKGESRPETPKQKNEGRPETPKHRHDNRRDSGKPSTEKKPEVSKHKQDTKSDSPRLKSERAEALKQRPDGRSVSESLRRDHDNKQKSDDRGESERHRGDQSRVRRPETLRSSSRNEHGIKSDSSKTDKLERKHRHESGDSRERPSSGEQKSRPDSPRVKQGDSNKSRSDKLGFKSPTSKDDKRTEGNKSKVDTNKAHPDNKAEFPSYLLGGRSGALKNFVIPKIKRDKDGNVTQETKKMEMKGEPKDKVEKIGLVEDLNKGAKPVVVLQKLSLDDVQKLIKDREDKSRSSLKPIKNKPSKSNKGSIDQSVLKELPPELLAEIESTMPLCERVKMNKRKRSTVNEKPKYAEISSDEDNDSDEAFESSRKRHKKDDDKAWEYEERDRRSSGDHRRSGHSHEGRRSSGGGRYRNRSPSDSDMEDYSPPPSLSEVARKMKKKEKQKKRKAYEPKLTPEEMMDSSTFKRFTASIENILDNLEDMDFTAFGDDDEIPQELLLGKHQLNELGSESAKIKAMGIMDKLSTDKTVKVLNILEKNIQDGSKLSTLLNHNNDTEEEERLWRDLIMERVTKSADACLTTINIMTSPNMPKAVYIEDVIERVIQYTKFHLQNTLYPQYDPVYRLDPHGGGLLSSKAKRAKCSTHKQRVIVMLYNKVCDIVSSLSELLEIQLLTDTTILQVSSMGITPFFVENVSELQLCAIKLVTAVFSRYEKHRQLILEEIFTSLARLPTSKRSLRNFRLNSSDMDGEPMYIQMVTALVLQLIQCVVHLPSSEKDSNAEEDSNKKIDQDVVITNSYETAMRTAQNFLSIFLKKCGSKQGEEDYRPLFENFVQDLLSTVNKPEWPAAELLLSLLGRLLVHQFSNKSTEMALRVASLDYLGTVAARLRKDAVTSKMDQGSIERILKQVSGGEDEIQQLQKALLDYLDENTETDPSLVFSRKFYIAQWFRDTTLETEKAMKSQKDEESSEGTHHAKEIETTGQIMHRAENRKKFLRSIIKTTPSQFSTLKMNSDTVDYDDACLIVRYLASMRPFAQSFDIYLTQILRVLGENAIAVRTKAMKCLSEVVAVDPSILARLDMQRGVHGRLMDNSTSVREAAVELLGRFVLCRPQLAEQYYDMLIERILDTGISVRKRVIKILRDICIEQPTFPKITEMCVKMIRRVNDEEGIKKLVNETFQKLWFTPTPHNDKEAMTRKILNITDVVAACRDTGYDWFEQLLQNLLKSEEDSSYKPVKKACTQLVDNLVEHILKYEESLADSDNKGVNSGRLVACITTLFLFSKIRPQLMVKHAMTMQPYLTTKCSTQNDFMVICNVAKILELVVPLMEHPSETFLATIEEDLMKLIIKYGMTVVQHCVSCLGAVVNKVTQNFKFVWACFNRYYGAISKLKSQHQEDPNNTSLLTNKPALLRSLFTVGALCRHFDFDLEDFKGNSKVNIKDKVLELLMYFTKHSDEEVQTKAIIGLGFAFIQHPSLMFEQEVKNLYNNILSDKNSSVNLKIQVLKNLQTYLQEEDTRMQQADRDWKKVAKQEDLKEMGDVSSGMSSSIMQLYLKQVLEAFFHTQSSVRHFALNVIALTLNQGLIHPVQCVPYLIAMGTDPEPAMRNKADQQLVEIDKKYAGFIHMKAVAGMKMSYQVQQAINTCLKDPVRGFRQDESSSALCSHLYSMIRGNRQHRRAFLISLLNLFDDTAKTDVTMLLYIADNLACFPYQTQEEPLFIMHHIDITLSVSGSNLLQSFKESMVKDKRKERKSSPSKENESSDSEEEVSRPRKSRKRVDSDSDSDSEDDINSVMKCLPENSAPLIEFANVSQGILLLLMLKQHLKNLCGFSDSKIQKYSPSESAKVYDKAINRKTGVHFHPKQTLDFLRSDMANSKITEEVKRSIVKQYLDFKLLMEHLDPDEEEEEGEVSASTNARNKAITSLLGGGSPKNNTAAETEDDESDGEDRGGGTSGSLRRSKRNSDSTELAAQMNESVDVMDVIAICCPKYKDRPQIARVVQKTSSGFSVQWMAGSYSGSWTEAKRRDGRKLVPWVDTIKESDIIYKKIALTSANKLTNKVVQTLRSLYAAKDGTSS
inactive: erlotinib -0.025 | [1] 0.044 | [2] -0.003 | [3] 0.009 | [4] 0.005 | [5] -0.013 | [6] 0.003 | [7] -0.014 | [8] 0.007 | IRAK-1-4 Inhibitor I -0.043

NUSAP1 (UniProt Q9BXS6)
inactive: erlotinib -0.011 | [1] -0.466 | [2] 0.025 | [3] -0.008 | [4] -0.033 | [5] 0.008 | [6] 0.035 | [7] 0.012 | [8] 0.001 | IRAK-1-4 Inhibitor I -0.005

NUP205 (UniProt Q92621)
inactive: erlotinib 0.03 | [1] -0.022 | [2] -0.018 | [3] 0.049 | [4] -0.008 | [5] -0.013 | [6] -0.06 | [7] -0.009 | [8] 0.035 | IRAK-1-4 Inhibitor I 0.005

NFAT5 isoform 5 (UniProt O94916)
inactive: erlotinib -0.06 | [1] -0.012 | [2] 0.016 | [3] -0.036 | [4] 0.049 | [5] -0.008 | [6] -0.012 | [7] -0.006 | [8] 0.02 | IRAK-1-4 Inhibitor I 0.047

MT-CYB (UniProt P00156)
inactive: erlotinib 0.076 | [1] 0.141 | [2] 0.027 | [3] 0.024 | [4] 0.015 | [5] -0.229 | [6] 0.126 | [7] -0.105 | [8] 0.025 | IRAK-1-4 Inhibitor I 0.028

MTA1 (UniProt Q13330)
inactive: erlotinib 0.006 | [1] 0 | [2] 0.013 | [3] 0.017 | [4] -0.036 | [5] 0 | [6] -0.035 | [7] 0.002 | [8] -0.008 | IRAK-1-4 Inhibitor I 0.015

NNMT (UniProt P40261)
inactive: erlotinib -0.015 | [1] 0.003 | [2] 0.045 | [3] -0.001 | [4] -0.003 | [5] 0.032 | [6] -0.019 | [7] -0.002 | [8] -0.006 | IRAK-1-4 Inhibitor I -0.024

NUP188 (UniProt Q5SRE5)
inactive: erlotinib 0.066 | [1] 0.011 | [2] -0.01 | [3] 0.004 | [4] -0.007 | [5] -0.03 | [6] -0.034 | [7] 0.027 | [8] -0.003 | IRAK-1-4 Inhibitor I 0.023

NEBL (UniProt O76041)
inactive: erlotinib -0.014 | [1] -0.028 | [2] 0.05 | [3] 0.015 | [4] -0.048 | [5] 0.001 | [6] -0.082 | [7] -0.087 | [8] 0.013 | IRAK-1-4 Inhibitor I 0.054

OTC (UniProt P00480)
inactive: erlotinib 0.09 | [1] 0.138 | [2] -0.096 | [3] -0.121 | [4] -0.049 | [5] -0.074 | [6] -0.069 | [7] -0.074 | [8] -0.095 | IRAK-1-4 Inhibitor I 0.125

MYO1D (UniProt O94832)
inactive: erlotinib 0.01 | [1] -0.064 | [2] -0.022 | [3] 0.004 | [4] 0.006 | [5] 0.01 | [6] -0.083 | [7] 0.015 | [8] 0.031 | IRAK-1-4 Inhibitor I -0.027

MRPS18A isoform 2 (UniProt Q9NVS2)
inactive: erlotinib 0.024 | [1] -0.038 | [2] 0.038 | [3] 0.112 | [4] -0.035 | [5] -0.053 | [6] -0.013 | [7] 0.009 | [8] 0.004 | IRAK-1-4 Inhibitor I 0.015

NDUFAF5 (UniProt Q5TEU4)
inactive: erlotinib -0.001 | [1] 0.027 | [2] 0.016 | [3] 0.021 | [4] -0.022 | [5] 0.009 | [6] 0.11 | [7] 0.193 | [8] -0.056 | IRAK-1-4 Inhibitor I 0.07

NR2C2 isoform 2 (UniProt P49116)
inactive: erlotinib 0.006 | [1] 0.135 | [2] -0.014 | [3] 0.134 | [4] -0.012 | [5] 0.064 | [6] -0.035 | [7] 0.061 | [8] -0.041 | IRAK-1-4 Inhibitor I -0.019

OAT (UniProt P04181)
inactive: erlotinib -0.006 | [1] -0.074 | [2] -0.04 | [3] 0.023 | [4] 0.007 | [5] -0.017 | [6] -0.038 | [7] -0.033 | [8] 0.008 | IRAK-1-4 Inhibitor I 0.018

NFATC2 (UniProt Q13469)
inactive: erlotinib 0.002 | [1] 0.067 | [2] 0.014 | [3] 0.032 | [4] -0.016 | [5] 0.002 | [6] -0.144 | [7] -0.018 | [8] -0.049 | IRAK-1-4 Inhibitor I 0.033

MVB12A (UniProt Q96EY5)
inactive: erlotinib 0.027 | [1] -0.049 | [2] 0.022 | [3] -0.001 | [4] -0.024 | [5] -0.001 | [6] -0.046 | [7] -0.089 | [8] -0.003 | IRAK-1-4 Inhibitor I -0.001

NCK1 (UniProt P16333)
inactive: erlotinib 0.02 | [1] 0.036 | [2] 0.04 | [3] -0.007 | [4] -0.01 | [5] -0.009 | [6] -0.072 | [7] -0.024 | [8] 0.049 | IRAK-1-4 Inhibitor I 0.002

NCKAP1L (UniProt P55160)
UniProt P55160, sequence (P55160 whole entry, looked up): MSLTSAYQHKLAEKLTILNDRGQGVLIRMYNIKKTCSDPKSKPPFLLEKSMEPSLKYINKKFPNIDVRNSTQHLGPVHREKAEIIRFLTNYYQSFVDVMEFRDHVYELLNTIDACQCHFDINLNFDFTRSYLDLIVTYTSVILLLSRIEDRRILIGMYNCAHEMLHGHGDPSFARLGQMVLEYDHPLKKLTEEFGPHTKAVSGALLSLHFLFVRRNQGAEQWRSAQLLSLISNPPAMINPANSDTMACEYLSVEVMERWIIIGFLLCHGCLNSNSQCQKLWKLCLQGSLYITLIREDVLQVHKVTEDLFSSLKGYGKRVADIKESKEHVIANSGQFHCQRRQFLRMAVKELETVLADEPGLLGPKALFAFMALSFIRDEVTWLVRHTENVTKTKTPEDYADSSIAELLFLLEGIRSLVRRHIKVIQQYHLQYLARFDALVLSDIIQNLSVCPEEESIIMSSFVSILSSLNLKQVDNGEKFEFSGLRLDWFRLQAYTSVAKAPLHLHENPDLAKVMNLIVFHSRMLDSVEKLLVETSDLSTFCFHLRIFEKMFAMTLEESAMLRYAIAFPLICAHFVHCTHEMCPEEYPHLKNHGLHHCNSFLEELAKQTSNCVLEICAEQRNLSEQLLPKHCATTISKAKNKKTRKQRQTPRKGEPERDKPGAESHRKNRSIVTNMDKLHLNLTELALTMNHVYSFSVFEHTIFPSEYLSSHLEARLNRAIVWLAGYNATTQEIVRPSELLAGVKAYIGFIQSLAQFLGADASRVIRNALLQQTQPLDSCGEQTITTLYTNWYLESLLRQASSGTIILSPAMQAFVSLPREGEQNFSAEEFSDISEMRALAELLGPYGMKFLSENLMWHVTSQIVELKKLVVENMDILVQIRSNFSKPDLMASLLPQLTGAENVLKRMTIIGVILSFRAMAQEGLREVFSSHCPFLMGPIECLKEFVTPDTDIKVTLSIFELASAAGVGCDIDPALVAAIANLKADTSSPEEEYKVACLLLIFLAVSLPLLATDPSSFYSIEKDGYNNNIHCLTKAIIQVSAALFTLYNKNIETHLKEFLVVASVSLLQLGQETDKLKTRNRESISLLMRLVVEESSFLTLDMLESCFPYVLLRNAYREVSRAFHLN
inactive: erlotinib 0.005 | [1] -0.06 | [2] -0.006 | [3] 0.196 | [4] 0.055 | [5] -0.032 | [6] -0.156 | [7] 0.06 | [8] 0.084 | IRAK-1-4 Inhibitor I 0.06

MTFP1 (UniProt Q9UDX5)
inactive: erlotinib -0.006 | [1] 0.092 | [2] 0.035 | [3] 0.041 | [4] -0.043 | [5] -0.003 | [6] 0.081 | [7] -0.044 | [8] 0.044 | IRAK-1-4 Inhibitor I -0.058

NEXN (UniProt Q0ZGT2)
UniProt Q0ZGT2, sequence (Q0ZGT2 whole entry, looked up): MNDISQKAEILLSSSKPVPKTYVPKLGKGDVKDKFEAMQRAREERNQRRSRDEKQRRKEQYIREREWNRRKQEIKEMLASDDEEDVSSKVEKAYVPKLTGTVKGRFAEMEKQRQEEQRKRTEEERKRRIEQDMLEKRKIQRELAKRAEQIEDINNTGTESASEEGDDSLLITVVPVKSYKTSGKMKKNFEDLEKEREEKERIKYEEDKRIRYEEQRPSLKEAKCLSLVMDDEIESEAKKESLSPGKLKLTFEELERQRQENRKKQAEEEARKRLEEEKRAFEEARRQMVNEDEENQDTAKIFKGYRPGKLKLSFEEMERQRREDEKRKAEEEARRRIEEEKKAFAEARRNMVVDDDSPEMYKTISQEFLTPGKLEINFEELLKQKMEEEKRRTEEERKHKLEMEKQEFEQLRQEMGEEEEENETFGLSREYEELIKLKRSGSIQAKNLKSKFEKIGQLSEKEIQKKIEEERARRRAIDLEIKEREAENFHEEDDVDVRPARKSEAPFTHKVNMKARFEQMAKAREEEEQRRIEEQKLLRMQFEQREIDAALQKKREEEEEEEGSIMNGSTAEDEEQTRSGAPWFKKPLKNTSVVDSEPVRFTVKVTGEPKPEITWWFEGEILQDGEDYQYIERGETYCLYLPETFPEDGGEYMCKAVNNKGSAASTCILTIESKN
inactive: erlotinib 0.091 | [1] -0.011 | [2] -0.019 | [3] -0.067 | [4] -0.154 | [5] -0.144 | [6] -0.049 | [7] -0.255 | [8] 0.28 | IRAK-1-4 Inhibitor I -0.133
